Experimental data: PubChem BioAssay AID1159580 (chemical genetic matrix, 2015)
Among all 5,500 compounds or so, about 2,000 (36%) were called active. Not shown: some 18% with an inconclusive outcome. No stated cut-off is given here; in the data, active means normalized growth mostly below about 0.91 (no sharp cut-off); inconclusive means no clear call, values can overlap the other calls; inactive means mostly above about 0.92. The list shows a part of the results.

Assay: chemical genetic growth profiling, strain panel (AID 1159580);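 further: tested at 20 µM; growth read once vehicle control cultures reached saturation at 30 °C; 1 = growth at the plate median or of vehicle wells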
Conditions: S. cerevisiae deletion strains, growth OD

Measured: normalized growth

C=C1C(=O)OC2CC1C(OC(C)=O)C/C(C)=C/CC/C(C)=C/CC[C@]2(C)O (stereo partly specified)
inactive: locus YAL013W, strain DEP1, stronger effect = lower value 0.999 | locus YAL021C, strain ccr4, stronger effect = lower value 0.964 | locus YAL026C, strain drs2, stronger effect = lower value 0.987 | locus YAL030W, strain snc1, stronger effect = lower value 0.984 | locus YBL061C, strain skt5, stronger effect = lower value 1.01 | locus YBR009C, strain hhf1, stronger effect = lower value 1.01 | locus YBR021W, strain FUR4, stronger effect = lower value 1.03 | locus YBR023C, strain chs3, stronger effect = lower value 1.01 | locus YBR171W, strain sec66, stronger effect = lower value 0.994 | locus YBR229C, strain ROT2, stronger effect = lower value 1.02 | locus YBR231C, strain swc5, stronger effect = lower value 1.01 | locus YBR279W, strain paf1, stronger effect = lower value 0.996 | locus YCL011C, strain gbp2, stronger effect = lower value 1 | locus YCL016C, strain dcc1, stronger effect = lower value 1 | locus YCL029C, strain bik1, stronger effect = lower value 1.02 | locus YCL061C, strain MRC1, stronger effect = lower value 0.993 | locus YCL069W, strain vba3, stronger effect = lower value 0.987 | locus YCR088W, strain abp1, stronger effect = lower value 0.991 | locus YDL005C, strain med2, stronger effect = lower value 0.992 | locus YDL035C, strain GPR1, stronger effect = lower value 1.01 | locus YDL040C, strain nat1, stronger effect = lower value 0.981 | locus YDL074C, strain BRE1, stronger effect = lower value 1 | locus YDL101C, strain DUN1, stronger effect = lower value 1.01 | locus YDL185W, strain tfp1, stronger effect = lower value 1.02 | locus YDL192W, strain arf1, stronger effect = lower value 1 | locus YDR001C, strain nth1, stronger effect = lower value 0.982 | locus YDR069C, strain doa4, stronger effect = lower value 1.01 | locus YDR101C, strain arx1, stronger effect = lower value 1.03 | locus YDR137W, strain rgp1, stronger effect = lower value 0.935 | locus YDR150W, strain NUM1, stronger effect = lower value 1 | locus YDR159W, strain sac3, stronger effect = lower value 1.03 | locus YDR162C, strain NBP2, stronger effect = lower value 1.02 | locus YDR195W, strain ref2 1.02 | locus YDR297W, strain sur2, stronger effect = lower value 0.997 | locus YDR318W, strain mcm21, stronger effect = lower value 1 | locus YDR334W, strain swr1, stronger effect = lower value 1.01 | locus YDR335W, strain msn5, stronger effect = lower value 0.985 | locus YDR388W, stronger effect = lower value 1.01 | locus YDR392W, strain spt3, stronger effect = lower value 0.977 | locus YDR502C, strain sam2, stronger effect = lower value 1.03 | locus YEL003W, strain gim4, stronger effect = lower value 1.01 | locus YEL037C, strain rad23, stronger effect = lower value 0.99 | locus YEL061C, strain CIN8 (second series), stronger effect = lower value 0.994 | locus YEL061C, strain CIN8, stronger effect = lower value 1.02 | locus YER015W, strain faa2, stronger effect = lower value 1 | locus YER016W, strain bim1, stronger effect = lower value 0.992 | locus YER110C, stronger effect = lower value 1.02 | locus YER111C, strain swi4, stronger effect = lower value 0.995 | locus YER155C, strain BEM2 (second series), stronger effect = lower value 1.03 | locus YER155C, strain BEM2, stronger effect = lower value 1 | locus YER167W, strain BCK2, stronger effect = lower value 1.01 | locus YFR010W, strain ubp6, stronger effect = lower value 0.995 | locus YGL078C, strain dbp3, stronger effect = lower value 1.01 | locus YGL086W, strain mad1, stronger effect = lower value 1.02 | locus YGL167C, strain pmr1, stronger effect = lower value 0.988 | locus YGL173C, strain kem1, stronger effect = lower value 1.01 | locus YGL227W, strain vid30, stronger effect = lower value 0.989 | locus YGL240W, strain doc1, stronger effect = lower value 1.02 | locus YGL248W, strain PDE1, stronger effect = lower value 1.02 | locus YGL253W, strain hxk2, stronger effect = lower value 0.923 | locus YGR135W, strain pre9, stronger effect = lower value 1 | locus YGR252W, strain gcn5, stronger effect = lower value 1.01 | locus YHR013C, strain ard1, stronger effect = lower value 0.979 | locus YHR027C, strain rpn1, stronger effect = lower value 0.99 | locus YHR030C, strain SLT2, stronger effect = lower value 1.02 | locus YHR079C, strain IRE1 (second series), stronger effect = lower value 1.01 | locus YHR094C, strain hxt1, stronger effect = lower value 1.01 | locus YHR129C, strain ARP1, stronger effect = lower value 1.01 | locus YHR142W, strain chs7, stronger effect = lower value 1.01 | locus YHR200W, strain rpn10, stronger effect = lower value 1.02 | locus YIL066C, strain RNR3, stronger effect = lower value 1.01 | locus YIL073C, strain SPO22, stronger effect = lower value 0.983 | locus YIL125W, strain kgd1, stronger effect = lower value 1.01 | locus YIR030C, strain dcg1, stronger effect = lower value 1.01 | locus YJL092W, strain hpr5, stronger effect = lower value 0.988 | locus YJL095W, strain BCK1 (second series), stronger effect = lower value 0.998 | locus YJL095W, strain BCK1, stronger effect = lower value 1 | locus YJL115W, strain asf1, stronger effect = lower value 0.982 | locus YJL129C, strain trk1, stronger effect = lower value 1.01 | locus YJL134W, strain LCB3, stronger effect = lower value 1 | locus YJL154C, strain vps35, stronger effect = lower value 0.982 | locus YJL164C, strain tpk1, stronger effect = lower value 0.981 | locus YJL166W, strain qcr8, stronger effect = lower value 1 | locus YJL168C, strain set2, stronger effect = lower value 1.03 | locus YJL187C, strain SWE1 (second series), stronger effect = lower value 1.01 | locus YJL187C, strain SWE1, stronger effect = lower value 0.978
